High-throughput results from PubChem BioAssay.
ELG1 DNA repair: blocks ELG1-dependent DNA repair in HEK293T cells | HEK293T ELG1-luciferase reporter, luminescence, 16 h; DNA damage induced by 5-fluorouridine | Potency, µM (doses to about 46.1 µM), inactives show at the highest dose activity change, negative = inhibition, hits mostly inhibitors | 330,000 compounds, 2.3% hits | AID 504467; note: nearly all actives have a fitted effect of over 55% in size
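Luminescence from the luciferase reporter, measured 30 min after ONE-Glo reagent at room temperature, was the read-out. Beforehand, 2,000 cells per well were exposed for 16 hr at 37 °C to 5-fluorouridine together with compound or vehicle.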
TDP1 cell CPT: growth inhibition of DT40 Tdp1-/-;hTDP1 cells with camptothecin (screen for TDP1 inhibitors); chicken DT40 Tdp1-/-;hTDP1 cells + 20 nM CPT, ATP luminescence, 48 h; Potency, µM (highest dose often 46.2 µM), inactives show at the top dose activity change, negative = growth inhibition, usual class: inhibitors; 420,000 compounds, 12% hits; AID 686979; note: nearly all actives have a fitted effect of over 55% in size
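Chicken DT40 Tdp1-/- cells stably complemented with human TDP1 were seeded at 400 cells/well in medium containing 20 nM camptothecin, exposed to pin-transferred compounds, and grown at 37 °C for at least 48 hr. Viability was read as ATP luminescence.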
12-LOX inh: blocks human arachidonate 12S-lipoxygenase. purified 12hLO, xylenol orange hydroperoxide absorbance. 580,000 compounds, 1.1% hits. Potency, µM (highest dose often 108 µM), inactives show at the top dose activity change, negative = inhibition, usual class: inhibitors. P18054
Target sequence (P18054 whole entry, looked up): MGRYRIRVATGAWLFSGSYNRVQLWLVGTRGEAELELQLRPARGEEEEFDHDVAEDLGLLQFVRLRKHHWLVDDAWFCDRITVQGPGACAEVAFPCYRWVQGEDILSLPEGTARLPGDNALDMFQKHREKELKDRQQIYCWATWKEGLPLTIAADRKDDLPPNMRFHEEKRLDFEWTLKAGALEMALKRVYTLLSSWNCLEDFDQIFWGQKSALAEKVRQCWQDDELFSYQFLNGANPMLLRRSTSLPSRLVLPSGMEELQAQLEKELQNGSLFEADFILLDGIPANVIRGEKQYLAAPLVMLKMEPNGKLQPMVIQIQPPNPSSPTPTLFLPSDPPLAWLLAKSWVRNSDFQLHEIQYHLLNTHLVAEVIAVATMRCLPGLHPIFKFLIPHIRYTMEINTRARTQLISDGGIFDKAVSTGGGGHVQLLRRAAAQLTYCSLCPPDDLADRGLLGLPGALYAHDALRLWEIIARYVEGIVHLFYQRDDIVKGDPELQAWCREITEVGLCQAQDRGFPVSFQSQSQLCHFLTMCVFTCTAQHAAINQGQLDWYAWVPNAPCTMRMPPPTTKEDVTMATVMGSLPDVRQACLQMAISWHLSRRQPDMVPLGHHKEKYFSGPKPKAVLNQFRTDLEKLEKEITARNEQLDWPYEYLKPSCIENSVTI
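Purified human 12hLO at 150 nM in 25 mM Hepes, 0.01% Triton X-100, pH 7.0, preincubated 15 min at room temperature with compound. Reaction started with 40 uM arachidonic acid, 30 min at room temperature. Hydroperoxide measured by Fe-xylenol orange, 573/405 nm absorbance ratio.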
VP16 counter: counter-screen for ROR gamma inhibitors: Gal4-VP16 reporter. Drosophila S2 Gal4-VP16 UAS-luciferase, luminescence, 20 h. Potency, µM (top dose mostly 53.6 µM), inactives show at the highest dose activity, negative = inhibition, actives largely listed as inhibitors. 310,000 compounds, 3.5% hits. AID 2546;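 note: Gal4-VP16 expression switched on by copper sulfate through the metallothionein promoter; nearly all actives have a fitted effect of over 50% in size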
RORgamma inh: ROR gamma (mouse) transcription inhibition. P51450. Drosophila S2 Gal4-RORgamma UAS-luciferase reporter, 20 h. Potency, µM (top dose mostly 53.6 µM), without a hit: at the top dose activity change, negative = inhibition, hits mostly inhibitors. 310,000 compounds, 5.4% hits. AID 2551; note: nearly all actives have a fitted effect of over 60% in size
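A Gal4/UAS one-hybrid system in insect cells: metallothionein-promoter Gal4–ROR gamma fusion plus Photinus luciferase reporter. Copper sulfate 700 uM final, 20 hr ambient incubation, luminescent detection after 10 min with reagent.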
DT40 TDP1 no CPT: qHTS for Inhibitors of human tyrosyl-DNA phosphodiesterase 1 (TDP1): qHTS in cells in absence of CPT; DT40 Tdp1-/- hTDP1 cells, no CPT, ATP luminescence, 48 h; Potency, µM (titrated, usually from 46.2 µM), inactives show at the top dose activity change, negative = growth inhibition, actives largely listed as inhibitors; 420,000 compounds, 15% hits; AID 686978, 2013; note: nearly all actives have a fitted effect of over 55% in size
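Readout: luminescence from CellTiter-Glo after 30 min in the dark at RT. Cells: DT40 Tdp1-/- with stable hTDP1, 400/well. Exposure: compounds alone, ≥48 hr, 37 °C.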
* marks the source's active call; other numbers are inactive results; i = inactive; u = inconclusive; x = no result shown; [ ] = remark or other dose. Rows were chosen to be rich in hits. Some 15% of all compounds tested hit in one or more screens of this group. Calls come from the whole dose curve; as a rule, active = well fitted curve in the direction sought with a large enough effect; inconclusive = small, poorly fitted or top-dose-only effect, or another doubt; inactive = no such curve, though single readings can be large; an effect the other way counts as inactive or inconclusive. % is set by controls: 0 for no effect and ±100 for the full control effect; potency is the fitted concentration of half-maximal effect.

SMILES	ELG1 DNA repair	TDP1 cell CPT	12-LOX inh	VP16 counter	RORgamma inh	DT40 TDP1 no CPT
CCOC(=O)c1nc2ccccc2nc1N1CCN(c2cccc(C)c2C)CC1	x	x	-14%	x	x	x
O=C(Nc1ccc([C@@H](O)[C@H]2COCC(=O)N2CC2CC2)cc1)C1CCCC1	x	x	4%[176 µM]	x	x	x
CCS(=O)(=O)Nc1ccc(C2(C(=O)NCc3cccs3)CCCCC2)cc1	x	x	44%	x	x	x
Cc1cccnc1NC(=O)COc1ccc2c(=O)c(Oc3ccccc3)c(C)oc2c1	x	x	7%	x	x	x
O=C(Nc1ccc([N+](=O)[O-])cc1Cl)c1cc(Br)ccc1O	x	0.79µM*	x	x	x	0.45µM*
COc1ccc(C(=O)n2nnc3ccccc32)cc1Br	35%	16µM*	x	-13%	-3%	u
CCc1nnc2sc(-c3cc(-c4ccccc4)nc4ccccc34)nn12	-27%	35µM*	15%	-4%	9%	u
CCC1c2ccsc2CCN1C(=O)/C=C/c1sccc1C (configuration not stated)	x	x	15%	x	x	x
Cc1cc(Nc2cccc(Cl)c2)nc2ccc(NC(=O)c3cccnc3)cc12	x	13µM*	-5%	x	x	8.2µM*
COc1ccc(NS(=O)(=O)c2cccc(C(=O)N3CCN(Cc4cc(OC)ccc4OC)CC3)c2)cc1	-13%	u	u	5%	2%	u
COc1cccc(C(=O)N(Cc2cc3cc(C)ccc3[nH]c2=O)CC2CCCO2)c1 (configuration not stated)	0%	u	0%	-18%	25%	-23%
CN(Cc1ccccc1)S(=O)(=O)c1ccc(OCC(=O)N2CCC(C(N)=O)CC2)cc1	21%	-26%	0%	6%	28%	-25%
C=C1/C(=C\C=C2/CCC[C@]3(C)[C@@H]([C@H](C)/C=C/[C@@H](O)C4CC4)CC[C@@H]23)C[C@@H](O)C[C@@H]1O	x	x	x	-25%	-12%	x
O=C(N/N=C/c1ccccc1OCc1ccccc1)c1cccs1	4%	u	-5%	-20%	u	15µM*
CC(C)CCNC(=O)c1onc(CSc2ccc(F)cc2)c1C(=O)NCCC(C)C	0%	u	-3%	x	x	u
Cc1ccc(NC(=S)Nc2ccc(S(=O)(=O)Nc3ncccn3)cc2)cc1Cl	0%	x	x	u	32µM*	x
CCOC(=O)c1[nH]c(C)c(C(=O)N2CCc3ccccc32)c1C	-2%	0.82µM*	i	0%	-19%	0.92µM*
Cc1cc(C(=O)COC(=O)c2n[nH]c3ccccc23)c(C)n1CC1CCCO1 (configuration not stated)	u	-19%	-30%	u	-26%	u
CCc1nc2c(OCc3ccc(F)cc3)cccn2c1N(C)C(=O)CC(C)C	x	u	-1%	x	x	u
Cc1ccoc1C(=O)NCc1ccnc(OCC(F)(F)F)c1	x	x	8%	x	x	x
COc1ccc(OC)c(NC(=O)Nc2nnc(N(C)C3CCCCC3)s2)c1	x	x	55%	x	x	x
CC(=O)c1ccc(N2CCN(C(=O)c3ccc(Cn4c(=O)[nH]c5ccccc5c4=O)cc3)CC2)cc1	x	10µM*	-15%	x	x	16µM*
O=C1C(=Cc2ccc(Br)o2)C(=O)c2ccccc21	17%	23µM*	x	20%	35%	u
O/C(=C\c1ccc2ccccc2n1)c1ccncc1	u	-27%	-24%	x	x	u
Cc1ccccc1OCc1nc(C2CN(C(=O)Cc3ccsc3)C2)no1	x	x	18%	x	x	x
SMILES	ELG1 DNA repair	TDP1 cell CPT	12-LOX inh	VP16 counter	RORgamma inh	DT40 TDP1 no CPT
O=c1[nH]c(NCCCO)nc2c1C1(CCCC1)Cc1ccccc1-2	2%	u	u	7%	26%	u
CCc1cc(-c2n[nH]c(C)c2-c2ccccc2Cl)c(O)cc1OC	-4%	u	40µM*	u	u	-29%
CC(C)CC(=O)N[C@H](C)c1onc(-c2cccnc2)c1C(=O)O	x	x	27%[176 µM]	x	x	x
COc1cc(NC(=O)CCCSc2nc(-c3ccco3)cc(C(F)(F)F)n2)cc(OC)c1OC	u	u	-29%	-19%	u	u
Cc1nn2c(-c3cccc(NC(=O)c4ccccc4)c3)nnc2c2ccccc12	x	4.6µM*	-8%	x	x	2.9µM*
Cc1ccnn1CCC(=O)N1CC[C@H](N2CCN(C)CC2)[C@H](CCC(=O)O)C1	x	x	-2%	x	x	x
CCOc1cccc(CN2CCC(n3nccc3NC(=O)CCCc3ccccc3)CC2)c1	6.5µM*	u	u	4%	17%	u
COC(=O)Cn1c(CN2CCN(c3cc(Cl)ccc3C)CC2)nc2c1c(=O)[nH]c(=O)n2C	x	x	-23%	x	x	x
O=C(Nc1ccccc1)Nc1cccc(Cl)c1Cl	u	u	u	-1%	u	u
O=S(=O)(Nc1ncccn1)c1ccc(NC(=S)Nc2cccc(Cl)c2)cc1	-24%	x	x	u	11µM*	x
N#CC1=C(Nc2ccccc2)SC=C(c2ccccc2)N=C1N1CCOCC1	17%	5.8µM*	1%	29%	8%	29µM*
CCN(CC)CCCN=C1N[C@@H](c2ccccc2)C(C(=O)OC)=C(C)N1CC	-8%	-13%	u	-5%	-24%	-10%
CCCNC(=O)N(C1CCOCC1)C1CCN(S(=O)(=O)c2cc(F)ccc2C)CC1	x	x	30%	x	x	x
CS(=O)(=O)NNC(=O)C1Cc2c(ccc3ccccc23)O1 (configuration not stated)	13%	-12%	3%	2%	18%	-5%
CCc1ccc(/C=N/NC(=O)c2cc(C3CC3)nc3ccc(Br)cc23)s1	7.3µM*	2.6µM*	u	1.6µM*	2.2µM*	4.6µM*
COc1cccc(CNC(=O)CCn2nc(-c3ccccc3OC)c3c(C)cc(C)nc32)c1	x	x	6%	x	x	x
CCOC(=O)C1(Cc2cccc(Cl)c2)CCCN(C(=O)c2cc(C)on2)C1 (configuration not stated)	u	18µM*	-1%	30%	19%	21µM*
COc1ccccc1C(=O)CC(=O)c1ccccc1	u	u	12%	-68%	10µM*	u
O=C(Nc1cccc(F)c1)c1nnc(CSCC(=O)N2CCOCC2)s1	x	x	-23%	x	x	x
O=C(CN1CCN(C(=O)c2cccnc2OCC(F)(F)F)CC1)Nc1ccccc1Cl	x	x	4%	x	x	x
CC(C)C[C@@H](C(=O)NCc1ccco1)N1C(=O)N2CCc3c([nH]c4ccccc34)[C@@]2(C)C1=O	0%	u	-27%	-3%	u	5.2µM*
COC(=O)c1ccccc1NC(=S)NC(NC(=O)c1ccccc1[N+](=O)[O-])C(Cl)(Cl)Cl (configuration not stated)	2%	0%	u	u	13µM*	-15%
CCOC(=O)N1CCN(C(=O)COc2ccc(S(=O)(=O)NC3CCCCC3)cc2C)CC1	u	u	1%	1%	-3%	18µM*
COCc1c(C(=O)Nc2ccc3nc(N4CCOCC4)sc3c2)oc2ccccc12	13µM*	15µM*	334%	x	x	u
